The values below come from PubChem BioAssay (EPA / NIEHS).

Broadly, the AC50 is the concentration giving half of the maximal activity seen.

Several values for one entry are separate records, joined by “and”; a condition that tells them apart may be missing. Identical values can stand only once. Inconclusive results are not listed. A structure can be active in one record and inactive in another. Activity calls are given as the source filed them. How the source made its calls, unless noted: active means hit-call score of the fitted dose curve at least 0.9, where 1 is the maximum; inactive means score below 0.9.

Test [1] is described as follows: CCTE_Shafer_MEA_dev_active_electrodes_number: CCTE's Neural Network Formation Assay for Number of Active Electrodes, Shafer Lab (AID 2284040; active means hit-call score of the fitted dose curve at least 0.9, where 1 is the maximum;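 on AC50: potency for loss of active electrodes versus DMSO so lower counts are hits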). The method, boiled down:
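Counts electrodes per well firing at least 5 spikes/min, recorded on days 5, 7, 9 and 12 in rat cortical cultures dosed continuously from plating (treatment refreshed DIV 5, 9). Value is the area under the curve over recordings, fitted downward relative to DMSO.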

Test [2] can be described thus: CCTE_Shafer_MEA_dev_burst_rate: CCTE's Neural Network Formation Assay for Burst Rate, Shafer Lab (AID 2284042).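 On AC50: potency for loss of burst rate below DMSO control.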 The method, boiled down:
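Exposure ran continuously over 12 days of network development in rat cortical cultures, with compound refreshed during full media changes on DIV 5 and 9. Single-electrode bursts per recording time, well-mean over active electrodes, trapezoidal AUC across days 5–12, fitted downward relative to DMSO.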

Test [3] can be described thus: CCTE_Shafer_MEA_dev_bursting_electrodes_number: CCTE's Neural Network Formation Assay for Number of Bursting Electrodes, Shafer Lab (AID 2284043; active means hit-call score of the fitted dose curve at least 0.9, where 1 is the maximum;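 on AC50: potency is for loss of bursting electrodes relative to DMSO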). An outline of the steps: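 Rat cortical primary neurons, 48-well MEA, 16 electrodes/well; dosing DIV 0–12, re-dosed with full media change DIV 5, 9. Recordings DIV 5/7/9/12, AxIS adaptive spike detector; bursting electrode = ≥1 burst/2 min. AUC across days; loss of signal vs DMSO.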

Test [4] is described as follows: CCTE_Shafer_MEA_dev_per_burst_interspike_interval: CCTE's Neural Network Formation Assay for Burst Interspike Interval, Shafer Lab (AID 2284044).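 Further: mean spike spacing inside bursts as AUC over recordings on days 5 7 9 12.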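 On AC50: potency for a decrease of within-burst interspike interval below DMSO level.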 The method, boiled down:
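Primary rat cortical neurons on 48-well MEA plates, exposed from day 0 through day 12, treatment renewed at DIV 5 and 9. Within-burst interspike interval recorded days 5, 7, 9, 12, well-averaged, summarised as AUC; negative fit versus DMSO.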

Test [5] can be described thus: CCTE_Shafer_MEA_dev_burst_duration_mean: CCTE's Neural Network Formation Assay for Mean Burst Duration, Shafer Lab (AID 2284045).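 On AC50: curve fitted for loss meaning shorter burst duration than DMSO.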 The method, boiled down:
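Rat cortical cultures, 1.5 x 10^5 cells/well with laminin drop; continuous dosing days 0–12, media plus treatment refreshed DIV 5, 9. AxIS adaptive spike detection; mean single-electrode burst duration, AUC over four recordings, negative direction vs DMSO.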

A short description of test [6]: CCTE_Shafer_MEA_dev_network_spike_number: CCTE's Neural Network Formation Assay for Number of Network Spikes, Shafer Lab (AID 2284048).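 Further: synchronized bursts across electrodes counted on days 5 7 9 12 and integrated as AUC.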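 On AC50: fit as a loss of signal meaning fewer network spikes than DMSO.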 The method, boiled down:
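Rat cortical primary cultures on 48-well MEA (16 electrodes/well); continuous exposure DIV 0–12, full medium and treatment exchange DIV 5, 9. Readout: network spike count, AxIS adaptive detection, recordings DIV 5/7/9/12 collapsed to AUC; loss-of-signal fit, DMSO baseline.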

A short description of test [7]: CCTE_Shafer_MEA_dev_network_spike_peak: CCTE's Neural Network Formation Assay for Mean Number of Electrodes in Network Spike, Shafer Lab (AID 2284049).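 On AC50: fitted for loss of signal meaning fewer electrodes in network spikes than DMSO.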 An outline of the steps:
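Network-spike peak electrode count from recordings on days 5, 7, 9 and 12 was combined as trapezoidal area under the curve. Rat cortical cultures were treated continuously from plating, with compound renewed at each feed (DIV 5, 9); fits versus DMSO.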

Test [8] in a line: CCTE_Shafer_MEA_dev_spike_duration_mean: CCTE's Neural Network Formation Assay for Mean Spike Duration, Shafer Lab (AID 2284051).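 On AC50: potency for a decrease in mean network spike duration versus DMSO.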 An outline of the steps: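 Spontaneous activity was recorded on days 5, 7, 9 and 12 from rat cortical cultures grown on microelectrode arrays and dosed continuously from day 0, with media and compound renewed after the DIV 5 and 9 recordings. Network-spike duration was collapsed by area under the curve.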

Test [9] addresses Estrogen receptor (Homo sapiens) (UniProt P03372). Nature of the test: CCTE_Deisenroth_AIME_384WELL_LUC_Shift: CCTE's 384-well Estrogen Receptor Transactivation Assay with AIME metabolic competence data shift (ERTA luciferase; difference in metabolism positive and negative), Deisenroth Lab (AID 2284041).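 Further: shift is response with S9 minus without S9 so positive means metabolism raised ER signal.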 The method, boiled down:
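Chemicals (0.002–200 uM, 10 points) pre-incubated 2 h with alginate-encapsulated induced male Sprague Dawley rat liver S9 or S9-free, then medium applied 24 h to VM7Luc4E2 cells; luciferase. Endpoint is per-concentration difference, S9-positive minus negative.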

A further test has as its system DIO2 (gene 1734). Nature of the test: CCTE_GLTED_hDIO2: CCTE's human Deiodinase 2 (DIO2) Inhibition Assay, Great Lakes Toxicology and Ecology Division (GLTED) Lab (AID 2284050; active means hit-call score of the fitted dose curve at least 0.9, where 1 is the maximum). The method, boiled down: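 Iodide released by human deiodinase 2 over 3 h with test chemical, measured spectrophotometrically via Sandell-Kolthoff cerium/arsenic reaction. Run n=3; inhibition referenced to DMSO.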

Estrogen receptor (Homo sapiens), sequence (P03372 whole entry, looked up): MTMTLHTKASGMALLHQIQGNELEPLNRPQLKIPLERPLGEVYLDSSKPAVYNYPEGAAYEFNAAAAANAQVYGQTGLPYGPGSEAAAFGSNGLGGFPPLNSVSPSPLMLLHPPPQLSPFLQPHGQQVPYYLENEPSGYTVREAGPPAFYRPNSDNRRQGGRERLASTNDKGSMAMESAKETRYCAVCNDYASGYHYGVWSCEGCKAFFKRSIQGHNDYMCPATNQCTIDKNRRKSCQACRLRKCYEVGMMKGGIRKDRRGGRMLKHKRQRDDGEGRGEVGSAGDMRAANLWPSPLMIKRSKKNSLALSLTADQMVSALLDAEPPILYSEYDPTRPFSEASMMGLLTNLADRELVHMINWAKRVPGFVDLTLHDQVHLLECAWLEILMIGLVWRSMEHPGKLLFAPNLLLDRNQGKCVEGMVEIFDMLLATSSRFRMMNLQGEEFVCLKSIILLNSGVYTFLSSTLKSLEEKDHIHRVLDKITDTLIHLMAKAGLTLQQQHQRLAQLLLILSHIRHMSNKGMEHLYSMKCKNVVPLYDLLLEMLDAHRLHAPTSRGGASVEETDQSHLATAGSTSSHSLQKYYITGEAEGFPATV

Consider `CC1(C)C(C=C(Cl)Cl)C1C(=O)OC(C#N)c1ccc(F)c(Oc2ccccc2)c1` (stereo not drawn), for which the AC50 in [1] is 10 µM (active) and 26.4 µM (active) and 10.4 µM (active); in test [2] it was 1.07 µM (active) and 259 nM (active); in test [3] it was 2.28 µM (active) and 25.9 µM (active) and 9.56 µM (active); in test [4] it was 10 µM (active); in [5] it was 2.04 µM (active) and 8.68 µM (active) and 7.93 µM (active); in test [6] it was 235 nM (active) and 10.6 µM (active) and 6.32 µM (active). Also, the AC50 in test [7] was 10 µM (active) and 11.1 µM (active) and 15 µM (active); in test [8], 5.46 µM (active) and 10.2 µM (active) and 8.39 µM (active). Moreover, the compound was called inactive in [2] and in [4].
As to `COP(=O)(OC)OC=C(Cl)Cl`, the AC50 is 5.4 µM (active) in test [1]; 1.16 µM (active) in test [2]; 0.659 µM (active) in [3]; 10.1 µM (active) in test [4]; 983 nM (active) in test [6]; 2.87 µM (active) in [7]. Besides, the AC50 in test [8] was 1.45 µM (active). In addition, the compound was called inactive in test [1], in test [9], in test [2], in test [3], in test [4] and in test [5]. Besides, the call in [6], in test [7] and in test [8] was inactive.
Consider `N#Cc1c(Cl)c(Cl)c(Cl)c(C#N)c1Cl`, for which, in the test on DIO2 (gene 1734), the half-maximal activity concentration (AC50) was 5.63 µM (active).
Turning to `OCCOc1ccccc1`, the AC50 in test [9] is 23.8 µM (active).
With `CCc1ccc(C(=O)NN(C(=O)c2cc(C)cc(C)c2)C(C)(C)C)cc1`, in test [9], the outcome was inactive.
Take `O=C(O)COc1ccc(Cl)cc1Cl`: the AC50 in test [1] is 50 µM (active); in [3], 30.9 µM (active); in test [7], 50 µM (active). For the same compound, the call in test [2], in test [4], in [5], in [6] and in [8] was inactive.
Regarding `O=C(O)C(F)(F)C(F)(F)C(F)(F)C(F)(F)C(F)(F)C(F)(F)C(F)(F)F`, the figures for the concentration at half-maximal activity (AC50) in test [1] and in test [7] were 14.1 µM (active) and 13.9 µM (active), respectively. Moreover, the compound was called inactive in [1], in test [2], in [3], in test [4], in [5] and in [6]. Besides, the call in test [7] and in test [8] was inactive.
As for `Cc1[nH]c(=O)n(C(C)(C)C)c(=O)c1Cl`, in test [9], the concentration at half-maximal activity (AC50) was 66.1 µM (active).
For the compound `CCOC1Oc2ccc(OS(C)(=O)=O)cc2C1(C)C` (stereo not drawn), the outcome in test [9] was inactive.
Still for that read-out and setting: the result for `CNC(=O)Oc1ccccc1OC(C)C` reads “inactive”.
In the case of `CC[C@H](C)[C@H]1O[C@]2(C=C[C@@H]1C)C[C@@H]1C[C@@H](C/C=C(\C)[C@@H](O[C@H]3C[C@H](OC)[C@@H](O[C@H]4C[C@H](OC)[C@@H](O)[C@H](C)O4)[C@H](C)O3)[C@@H](C)/C=C/C=C3\CO[C@@H]4[C@H](O)C(C)=C[C@@H](C(=O)O1)[C@]34O)O2` (tested in a mixture with another compound), the AC50 in [1] is 3.93 nM (active) and 1.65 nM (active); in test [2], 1.57 nM (active) and 0.778 nM (active); in test [3], 3.82 nM (active) and 1.05 nM (active); in test [4], 1.37 nM (active) and 2.71 nM (active); in test [5], 1.34 nM (active) and 0.41 nM (active); in [6] it was 27.5 nM (active) and 2.25 nM (active). The concentration at half-maximal activity (AC50) in test [7] was 16.4 nM (active) and 2.37 nM (active); in test [8], 3.01 nM (active) and 0.926 nM (active).
Take `ClC1C(Cl)C(Cl)C(Cl)C(Cl)C1Cl` (stereo not drawn): the result in [1], in [2], in test [3], in test [4], in test [5] and in test [6] was inactive. Besides, the result in test [7] and in test [8] was inactive.
Consider `COP(=S)(OC)Oc1ccc([N+](=O)[O-])cc1`, for which the half-maximal activity concentration (AC50) was 20.2 µM (active) in test [1], 15 µM (active) in [3] and 23.4 µM (active) in test [7]. The call in [2], in [4], in test [5], in [6] and in test [8] was inactive.
Take `CCC(C)(C)C(=O)OC1=C(c2ccc(Cl)cc2Cl)C(=O)OC12CCCCC2`: the outcome in [1], in test [2], in test [3], in [4], in test [5] and in [6] was inactive. The result in test [7] and in [8] was inactive.
In the case of `CCCN(CCC)c1c([N+](=O)[O-])cc(C(F)(F)F)cc1[N+](=O)[O-]`, the outcome in [9] was inactive.
